Assay results published in PubChem BioAssay (NCI).
About 83,000 compounds went through this panel and 20% of them were active in at least one assay; those are over-represented in the sample as a whole.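 Percent growth is the endpoint: 0 to 100 indicates growth inhibition (40 means 60% inhibition), 0 means no net growth, and negative values indicate cell death.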 The source made the active and inactive calls. The calls were made as follows: active = growth percent below 10; inactive = the rest.

Experiments:
Assay in all cases: NCI-60 one-dose screen, 48 h (100 = growth as untreated, 0 = no growth, -100 = all killed)
NCI-H460 lung = conditions: 10 µM unless noted
A549/ATCC NSCLC = conditions: 10 µM unless noted
786-0 renal = conditions: 10 µM unless noted
COLO 205 colon = conditions: 10 µM
K-562 leukemia = conditions: 10 µM unless noted
MALME-3M melanoma = conditions: 10 µM unless noted
RXF 393 renal = conditions: 10 µM unless noted
SF-295 CNS = conditions: 10 µM unless noted
UACC-257 melanoma = conditions: 10 µM unless noted
SK-MEL-5 melanoma = conditions: 10 µM unless noted
LOX IMVI melanoma = conditions: 10 µM unless noted
UO-31 renal = conditions: 10 µM unless noted
CAKI-1 renal = conditions: 10 µM unless noted
A498 renal = conditions: 10 µM unless noted
MOLT-4 leukemia = conditions: 10 µM
OVCAR-4 ovarian = conditions: 10 µM unless noted
SW-620 colon = conditions: 10 µM unless noted
SK-MEL-2 melanoma = conditions: 10 µM unless noted
HL-60(TB) leukemia = conditions: 10 µM unless noted
OVCAR-3 ovarian = conditions: 10 µM unless noted

Measured: growth

CNC(C)Cc1ccccc1 (stereo not given) (tested in a mixture with another compound)
inactive: NCI-H460 lung 104% | A549/ATCC NSCLC 92.3% | 786-0 renal 102% | COLO 205 colon 102% | K-562 leukemia 88.9% | MALME-3M melanoma 103% | RXF 393 renal 105% | SF-295 CNS 97.7% | UACC-257 melanoma 109% | SK-MEL-5 melanoma 99.6% | LOX IMVI melanoma 98.7% | UO-31 renal 82.9% | CAKI-1 renal 102% | A498 renal 92.5% | MOLT-4 leukemia 90.6% | OVCAR-4 ovarian 104% | SW-620 colon 102%

COc1cc[c]([Hg][Cl])cc1
active: RXF 393 renal -42.2% | LOX IMVI melanoma -84.2% | HL-60(TB) leukemia -22.4% | MOLT-4 leukemia -7.01% | OVCAR-3 ovarian -71.5%
inactive: NCI-H460 lung 43.9% | A549/ATCC NSCLC 94.8% | 786-0 renal 56% | K-562 leukemia 17% | MALME-3M melanoma 47.3% | SF-295 CNS 93.3% | UACC-257 melanoma 65.5% | SK-MEL-5 melanoma 30.5% | SK-MEL-2 melanoma 39.9% | UO-31 renal 96.6% | CAKI-1 renal 78.6% | A498 renal 84.8% | OVCAR-4 ovarian 65.1% | SW-620 colon 18.9%

CC(=O)O[C@H]1CCC2C3CCC4=C/C(=N/O)CCC4(C)C3CCC21C (stereo not given in full)
inactive: NCI-H460 lung 89.6% | A549/ATCC NSCLC 99.7% | 786-0 renal 76.9% | COLO 205 colon 107% | K-562 leukemia 45.9% | MALME-3M melanoma 94.3% | RXF 393 renal 102% | UACC-257 melanoma 114% | SK-MEL-5 melanoma 87.4% | LOX IMVI melanoma 93% | SK-MEL-2 melanoma 85.4% | UO-31 renal 65.1% | CAKI-1 renal 80.5% | A498 renal 53.1% | HL-60(TB) leukemia 23.1% | MOLT-4 leukemia 72.6% | OVCAR-3 ovarian 107% | SW-620 colon 74.4%

CC(C)CCC1(CCO)C(=O)NC(=S)NC1=O
inactive: NCI-H460 lung 109% | A549/ATCC NSCLC 91.9% | 786-0 renal 110% | COLO 205 colon 107% | K-562 leukemia 120% | RXF 393 renal 120% | SF-295 CNS 103% | UACC-257 melanoma 100% | SK-MEL-5 melanoma 105% | LOX IMVI melanoma 104% | SK-MEL-2 melanoma 101% | UO-31 renal 84.1% | CAKI-1 renal 102% | A498 renal 93.7% | HL-60(TB) leukemia 98.1% | MOLT-4 leukemia 113% | OVCAR-4 ovarian 109% | OVCAR-3 ovarian 108% | SW-620 colon 105%

Nc1ccc([N+](=O)[O-])c2c1Oc1ccccc1O2
inactive: NCI-H460 lung 111% | A549/ATCC NSCLC 93.8% | 786-0 renal 82.7% | COLO 205 colon 99.3% | K-562 leukemia 113% | MALME-3M melanoma 121% | RXF 393 renal 49.5% | SF-295 CNS 85.1% | UACC-257 melanoma 101% | SK-MEL-5 melanoma 96.7% | LOX IMVI melanoma 103% | SK-MEL-2 melanoma 102% | UO-31 renal 10% | CAKI-1 renal 58.3% | A498 renal 72.9% | MOLT-4 leukemia 79.7% | OVCAR-4 ovarian 94.5% | OVCAR-3 ovarian 88.3% | SW-620 colon 104%
active: HL-60(TB) leukemia -17.4%

CCOCC1(CCc2ccccc2)C(=O)NC(=S)NC1=O
inactive: NCI-H460 lung 113% | A549/ATCC NSCLC 97.8% | 786-0 renal 102% | COLO 205 colon 109% | K-562 leukemia 105% | MALME-3M melanoma 138% | RXF 393 renal 117% | SF-295 CNS 111% | UACC-257 melanoma 94.5% | SK-MEL-5 melanoma 111% | LOX IMVI melanoma 94.9% | SK-MEL-2 melanoma 103% | UO-31 renal 84% | CAKI-1 renal 99.9% | A498 renal 96.9% | HL-60(TB) leukemia 99.4% | MOLT-4 leukemia 91.8% | OVCAR-4 ovarian 120% | OVCAR-3 ovarian 117% | SW-620 colon 109%

CNC(=O)Oc1ccccc1
inactive: NCI-H460 lung 104% | A549/ATCC NSCLC 94.9% | 786-0 renal 104% | COLO 205 colon 104% | K-562 leukemia 109% | MALME-3M melanoma 105% | RXF 393 renal 112% | UACC-257 melanoma 102% | SK-MEL-5 melanoma 97.1% | LOX IMVI melanoma 106% | SK-MEL-2 melanoma 118% | UO-31 renal 98.8% | CAKI-1 renal 113% | A498 renal 120% | HL-60(TB) leukemia 120% | MOLT-4 leukemia 106% | OVCAR-4 ovarian 88.7% | OVCAR-3 ovarian 108% | SW-620 colon 101%

c1ccc(-c2ccc3ccccc3[o+]2)cc1
inactive: NCI-H460 lung 97.2% | A549/ATCC NSCLC 90.8% | 786-0 renal 106% | COLO 205 colon 111% | K-562 leukemia 101% | MALME-3M melanoma 101% | RXF 393 renal 97.4% | SF-295 CNS 104% | UACC-257 melanoma 98% | SK-MEL-5 melanoma 88.8% | LOX IMVI melanoma 82.2% | SK-MEL-2 melanoma 88.8% | UO-31 renal 73.5% | A498 renal 109% | HL-60(TB) leukemia 89.7% | MOLT-4 leukemia 79% | OVCAR-4 ovarian 90.5% | OVCAR-3 ovarian 100% | SW-620 colon 92%

NS(=O)(=O)c1nc[nH]c1[N+](=O)[O-]
inactive: NCI-H460 lung 106% | 786-0 renal 102% | COLO 205 colon 113% | K-562 leukemia 101% | MALME-3M melanoma 102% | RXF 393 renal 116% | SF-295 CNS 108% | UACC-257 melanoma 119% | SK-MEL-5 melanoma 101% | LOX IMVI melanoma 101% | SK-MEL-2 melanoma 111% | UO-31 renal 84.7% | CAKI-1 renal 97.7% | HL-60(TB) leukemia 102% | MOLT-4 leukemia 102% | OVCAR-4 ovarian 105% | OVCAR-3 ovarian 115% | SW-620 colon 107%

O=C(NCCNC(=O)c1ccc([As](O)O)cc1)c1ccc([As](O)O)cc1
inactive: NCI-H460 lung 99.7% | A549/ATCC NSCLC 109% | 786-0 renal 114% | COLO 205 colon 100% | K-562 leukemia 116% | MALME-3M melanoma 108% | RXF 393 renal 105% | SF-295 CNS 107% | UACC-257 melanoma 103% | SK-MEL-5 melanoma 95.6% | LOX IMVI melanoma 90.3% | SK-MEL-2 melanoma 103% | UO-31 renal 96.8% | CAKI-1 renal 98.3% | A498 renal 92% | HL-60(TB) leukemia 105% | MOLT-4 leukemia 109% | OVCAR-4 ovarian 105% | OVCAR-3 ovarian 104% | SW-620 colon 94.7%

N#[N+]c1nc2nc(N)[nH]c(=O)c2[nH]1
inactive: NCI-H460 lung 101% | A549/ATCC NSCLC 89.8% | 786-0 renal 102% | COLO 205 colon 103% | K-562 leukemia 101% | MALME-3M melanoma 107% | RXF 393 renal 111% | SF-295 CNS 101% | UACC-257 melanoma 88.8% | SK-MEL-5 melanoma 92.5% | LOX IMVI melanoma 98.5% | SK-MEL-2 melanoma 101% | UO-31 renal 72% | A498 renal 107% | HL-60(TB) leukemia 100% | MOLT-4 leukemia 103% | OVCAR-4 ovarian 105% | SW-620 colon 97.9%

CC(=O)O[C@H]1CCC2(C)C(=CCC3C2CCC2(C)/C(=N/OC(=O)c4ccc(N(CCCl)CCCl)cc4)CCC32)C1 (stereo not given in full)
active: A549/ATCC NSCLC 2.05% | K-562 leukemia 5% | LOX IMVI melanoma 5.24% | UO-31 renal -11.9% | MOLT-4 leukemia 3.85%
inactive: NCI-H460 lung 21% | 786-0 renal 47.6% | COLO 205 colon 69.7% | MALME-3M melanoma 92.2% | RXF 393 renal 44.1% | SF-295 CNS 63.5% | UACC-257 melanoma 97.2% | SK-MEL-5 melanoma 73.2% | SK-MEL-2 melanoma 99.2% | CAKI-1 renal 50.2% | A498 renal 57% | HL-60(TB) leukemia 17.5% | OVCAR-3 ovarian 53.5% | SW-620 colon 84.1%

Nc1c(Br)cc([N+](=O)[O-])cc1[N+](=O)[O-]
inactive: NCI-H460 lung 103% | A549/ATCC NSCLC 92.3% | 786-0 renal 105% | COLO 205 colon 116% | K-562 leukemia 104% | RXF 393 renal 106% | SF-295 CNS 105% | UACC-257 melanoma 100% | LOX IMVI melanoma 103% | SK-MEL-2 melanoma 138% | CAKI-1 renal 92.8% | A498 renal 92.8% | HL-60(TB) leukemia 67.8% | MOLT-4 leukemia 97.2% | OVCAR-4 ovarian 107% | OVCAR-3 ovarian 108% | SW-620 colon 103%

O=C(CF)N(O)c1ccc(/C=C/c2ccccc2)cc1
active: 786-0 renal 8.73% | SF-295 CNS 9.04% | UACC-257 melanoma -7.11% | A498 renal -31.7%
inactive: NCI-H460 lung 13% | A549/ATCC NSCLC 36.4% | COLO 205 colon 68.8% | K-562 leukemia 45.4% | MALME-3M melanoma 82.9% | RXF 393 renal 50.7% | SK-MEL-5 melanoma 77.1% | LOX IMVI melanoma 39.8% | SK-MEL-2 melanoma 94.9% | UO-31 renal 36.2% | CAKI-1 renal 11.9% | HL-60(TB) leukemia 13.4% | MOLT-4 leukemia 34.9% | OVCAR-4 ovarian 70.8% | SW-620 colon 56.5%

COc1cc(/C=C\c2cc(OC)c(OC)c(OC)c2)cc(N/C=C\C(=O)c2ccc(OC(F)(F)F)cc2)c1OC
inactive: A549/ATCC NSCLC 19.4% | 786-0 renal 34.3% | UACC-257 melanoma 51.1% | SK-MEL-5 melanoma 27.6% | LOX IMVI melanoma 33.4% | UO-31 renal 32.9% | CAKI-1 renal 45.5% | HL-60(TB) leukemia 11% | MOLT-4 leukemia 34.6% | OVCAR-4 ovarian 57.4% | SW-620 colon 26.3%
active: NCI-H460 lung 4.92% | COLO 205 colon 3.12% | K-562 leukemia 4.67% | SF-295 CNS 9.29% | SK-MEL-2 melanoma -13.4% | A498 renal -1.24% | OVCAR-3 ovarian -8.54%

CC(/C=N/N=C(N)N)=N\N=C(N)N
inactive: NCI-H460 lung 82.7% | 786-0 renal 55.6% | COLO 205 colon 55.4% | K-562 leukemia 56.1% | MALME-3M melanoma 126% | SF-295 CNS 85.5% | SK-MEL-5 melanoma 137% | LOX IMVI melanoma 67% | UO-31 renal 46.9% | CAKI-1 renal 57.7% | A498 renal 83.9% | HL-60(TB) leukemia 77.6% | MOLT-4 leukemia 98.6% | OVCAR-4 ovarian 66.3% | OVCAR-3 ovarian 57.7% | SW-620 colon 70.6%
active: SK-MEL-2 melanoma -5.97%

CC[CH2][Pb]([CH2]CC)([CH2]CC)[O]C(=O)C(F)(F)F
active: NCI-H460 lung -71.6% | 786-0 renal -98.6% | COLO 205 colon -72.5% | K-562 leukemia 2.17% | MALME-3M melanoma -89.2% | RXF 393 renal -73.9% | SF-295 CNS -87.6% | SK-MEL-5 melanoma -98.3% | LOX IMVI melanoma -82.3% | SK-MEL-2 melanoma -87.7% | UO-31 renal -100% | CAKI-1 renal -95.2% | A498 renal -97.6% | HL-60(TB) leukemia -29.7% | MOLT-4 leukemia -27.8% | OVCAR-4 ovarian -97.4% | OVCAR-3 ovarian -95.4% | SW-620 colon -50.8%
